Inconclusive results are not listed. The source made the active and inactive calls. Rule for the calls, unless noted: active = hit-call score of the fitted dose curve at least 0.9, where 1 is the maximum; inactive = score below 0.9.

Usually AC50 stands for the concentration at which the activity in the assay is half-maximal.

Experiment [1] concerns the target human Retinoid X Receptor beta (RXRb), RXRB (gene 6257) (UniProt P28702). In words: ATG_RXRb_TRANS: Attagene TRANS-FACTORIAL HepG2 Assay for human Retinoid X Receptor beta (RXRb) (AID 2283013; active = hit-call score of the fitted dose curve at least 0.9, where 1 is the maximum). A digest of the protocol: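 Multiplexed TRANS reporter assay in HepG2; 24 h dosing; reporter mRNA by RT-PCR/CE fluorescence; gain-of-signal relative to DMSO.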
Experiment [2] has as its target human Thyroid Receptor alpha (THRa1), THRA (gene 7067) (UniProt P10827). In words: ATG_THRa1_TRANS: Attagene TRANS-FACTORIAL HepG2 Assay for human Thyroid Receptor alpha (THRa1) (AID 2283014; active = hit-call score of the fitted dose curve at least 0.9, where 1 is the maximum). The essentials: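 Reporter transcript induction, read by capillary electrophoresis of 6-FAM-labelled RT-PCR products, reflects activity of a transfected THRa1-Gal4 fusion in HepG2 liver cells. Cells were dosed for 24 h; activity was fitted in the positive direction against DMSO.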

Read-out in experiment [3]: Interleukin-1 alpha (IL1a), IL1A (gene 3552)
Nature of the experiment: BSK_BE3C_IL1a: BioMAP Diversity Plus: BE3C Assay for Interleukin-1 alpha (IL1a) Biomarker Activity (AID 2283016). The following applies: primary human bronchial epithelial cells; actives raise or lower the signal. The essentials: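 Cultures of primary human bronchial epithelial cells receive test chemical. After 24 h, IL-1a is quantified by ELISA, while parallel wells are fixed in TCA and SRB-stained for total protein. Changes in either direction are fitted relative to DMSO.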

Read-out in experiment [4]: Monocyte Chemoattractant Protein-1 (MCP1), CCL2 (gene 6347)
In words: BSK_3C_MCP1: BioMAP Diversity Plus: 3C Assay for Monocyte Chemoattractant Protein-1 (MCP1) Biomarker Activity (AID 2283017). The note with it: primary human endothelial cells (HUVEC); actives raise or lower the signal. A digest of the protocol:
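ELISA read-out of MCP-1 from human umbilical vein endothelial cell cultures harvested 24 h post-dosing. Gain or loss of signal was fitted relative to DMSO.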

Read-out in experiment [5]: Monocyte Chemoattractant Protein-1 (MCP1), CCL2 (gene 6347)
In words: BSK_4H_MCP1: BioMAP Diversity Plus: 4H Assay for Monocyte Chemoattractant Protein-1 (MCP1) Biomarker Activity (AID 2283018). The following applies: primary human endothelial cells (HUVEC); actives raise or lower the signal. The essentials:
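Readout: MCP-1 ELISA on compound-treated HUVEC, sampled 24 h post-dosing. Baseline and negative control DMSO; bidirectional fit. Overt toxicity checked alongside by sulforhodamine B protein staining at time of biomarker measurement.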

Read-out in experiment [6]: Human Leukocyte Antigen - DR isotype (HLADR), HLA-DRA (gene 3122)
Nature of the experiment: BSK_3C_HLADR: BioMAP Diversity Plus: 3C Assay for Human Leukocyte Antigen - DR isotype (HLADR) Biomarker Activity (AID 2283019).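 For outcome: ELISA of cell-surface HLA-DR on HUVEC 24 h after dosing.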 The following applies: primary human endothelial cells (HUVEC); actives raise or lower the signal. The essentials:
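ELISA readout of surface HLA-DR on human umbilical vein endothelium, taken 24 h after chemical treatment. Gain- and loss-of-signal were both fitted relative to DMSO.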

Read-out in experiment [7]: Interleukin-8 (IL8), CXCL8 (gene 3576)
In words: BSK_3C_IL8: BioMAP Diversity Plus: 3C Assay for Interleukin-8 (IL8) Biomarker Activity (AID 2283020). The following applies: primary human endothelial cells (HUVEC); actives raise or lower the signal. A digest of the protocol:
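Human vascular endothelial cells (umbilical vein) in the 3C system; IL-8 level detected by ELISA at 24 h post-dose, with DMSO as baseline.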

Read-out in experiment [8]: Monokine induced gamma interferon (MIG), CXCL9 (gene 4283)
Nature of the experiment: BSK_3C_MIG: BioMAP Diversity Plus: 3C Assay for Monokine induced gamma interferon (MIG) Biomarker Activity (AID 2283021). The note with it: primary human endothelial cells (HUVEC); actives raise or lower the signal. A digest of the protocol: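 After 24 h of treatment, human umbilical vein endothelial cultures (3C system) had their MIG biomarker level determined by ELISA, with DMSO serving as negative control.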

Experiment [9] concerns the target human Vitamin D Receptor (VDR), VDR (gene 7421) (UniProt P11473). Nature of the experiment: ATG_VDR_TRANS: Attagene TRANS-FACTORIAL HepG2 Assay for human Vitamin D Receptor (VDR) (AID 2283022; active = hit-call score of the fitted dose curve at least 0.9, where 1 is the maximum). The essentials: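 Steps: transfect HepG2 with GAL4-UAS-driven reporter constructs; dose compounds 24 h; isolate RNA, reverse-transcribe, PCR-amplify with 6-FAM-labelled primer extension and HpaI digestion; quantify fragments by capillary electrophoresis relative to DMSO.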

Experiment [10] in a line: BSK_3C_SRB: Viability Assessment in the BioMAP Diversity Plus: 3C Assay (AID 2283023).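 Note: fitted both ways against DMSO so a hit may be signal rise or drop.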 The following applies: primary human endothelial cells (HUVEC). A digest of the protocol:
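Absorbance at 560 nm of sulforhodamine B-stained (0.1%) total protein served as a cytotoxicity readout in human umbilical vein endothelial cells, 24 h after chemical treatment. Signal was fitted bidirectionally relative to DMSO.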

Read-out in experiment [11]: Matrix Metallopeptidase 1 (MMP1), MMP1 (gene 4312)
In words: BSK_BE3C_MMP1: BioMAP Diversity Plus: BE3C Assay for Matrix Metallopeptidase 1 (MMP1) Biomarker Activity (AID 2283024). The following applies: primary human bronchial epithelial cells; actives raise or lower the signal. The essentials: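 Dose cells, wait 24 h, run MMP1 ELISA; cells are human bronchial epithelial primaries. Both increases and decreases relative to DMSO counted.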

Experiment [12] in a line: BSK_3C_Vis: BioMAP Diversity Plus: 3C Assay for Morphology Visualization (AID 2283025).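 For AC50: light microscopy image of cell morphology used as background control.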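 Note: fitted both ways so gain or loss versus DMSO counts.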 The note with it: primary human endothelial cells (HUVEC). The essentials: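 Endothelial cells from human umbilical vein were treated with test chemicals for 24 h and inspected by light microscopy for changes in cell conformation.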
Read-out in experiment [13]: Pselectin, SELP (gene 6403)
In words: BSK_4H_Pselectin: BioMAP Diversity Plus: 4H Assay for Pselectin Biomarker Activity (AID 2283026). The note with it: primary human endothelial cells (HUVEC); actives raise or lower the signal. A digest of the protocol: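 Human vascular endothelium from umbilical vein; P-selectin measured by ELISA at 24 h post-dose, with cytotoxicity checked by sulforhodamine B total-protein staining in parallel cultures (0.1% SRB after 10% TCA fixation, read at 560 nm).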

Experiment [14] in a line: BSK_4H_SRB: Viability Assessment in the BioMAP Diversity Plus: 4H Assay (AID 2283027).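 For AC50: curves fitted both ways versus DMSO so AC50 may be loss or gain.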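 Note: cells exposed to compound for 24 h before staining.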 The note with it: primary human endothelial cells (HUVEC). The essentials:
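Human umbilical vein endothelial cells were dosed with chemical and, after 24 h, fixed with 10% TCA, stained with 0.1% sulforhodamine B, and read at 560 nm to give total protein as a cytotoxicity measure. Bidirectional fitting relative to DMSO control.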

Experiment [15] in a line: BSK_BE3C_SRB: Viability Assessment in the BioMAP Diversity Plus: BE3C Assay (AID 2283028). The note with it: primary human bronchial epithelial cells. A digest of the protocol:
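Cells (human bronchial epithelial, primary) are treated with chemicals, and after 24 h the parallel cultures are fixed in 10% TCA. These are then stained with 0.1% SRB and read at 560 nm. Gain or loss of signal is fitted relative to DMSO.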

Read-out in experiment [16]: Thrombomodulin, THBD (gene 7056)
In words: BSK_3C_Thrombomodulin: BioMAP Diversity Plus: 3C Assay for Thrombomodulin Biomarker Activity (AID 2283029). The note with it: primary human endothelial cells (HUVEC); actives raise or lower the signal. A digest of the protocol: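 Thrombomodulin ELISA, human primary HUVEC, 24 h post-dose; data fitted in both directions relative to DMSO.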

Read-out in experiment [17]: Urokinase-type plasminogen activator receptor (uPAR), PLAUR (gene 5329)
In words: BSK_4H_uPAR: BioMAP Diversity Plus: 4H Assay for Urokinase-type plasminogen activator receptor (uPAR) Biomarker Activity (AID 2283030). The note with it: primary human endothelial cells (HUVEC); actives raise or lower the signal. A digest of the protocol: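 Cell-surface uPAR ELISA signal, measured 24 h after dosing human umbilical vein endothelial cells, was analyzed with bidirectional fitting relative to DMSO. Parallel SRB staining of total protein tracked overt cytotoxicity.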

Read-out in experiment [18]: E-selectin (Homo sapiens) (UniProt P16581)
Nature of the experiment: BSK_3C_Eselectin: BioMAP Diversity Plus: 3C Assay for Eselectin Biomarker Activity (AID 2283015).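 For outcome: cell surface E-selectin protein quantified by ELISA 24 h after dosing.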 The following applies: primary human endothelial cells (HUVEC); actives raise or lower the signal. A digest of the protocol: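 ELISA read-out of E-selectin on endothelial monolayers after 24 h chemical treatment. Human umbilical vein primary cells served as the system, with DMSO defining baseline activity for bidirectional fitting.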

Sequence of human Retinoid X Receptor beta (RXRb), RXRB (gene 6257) (P28702 whole entry, looked up): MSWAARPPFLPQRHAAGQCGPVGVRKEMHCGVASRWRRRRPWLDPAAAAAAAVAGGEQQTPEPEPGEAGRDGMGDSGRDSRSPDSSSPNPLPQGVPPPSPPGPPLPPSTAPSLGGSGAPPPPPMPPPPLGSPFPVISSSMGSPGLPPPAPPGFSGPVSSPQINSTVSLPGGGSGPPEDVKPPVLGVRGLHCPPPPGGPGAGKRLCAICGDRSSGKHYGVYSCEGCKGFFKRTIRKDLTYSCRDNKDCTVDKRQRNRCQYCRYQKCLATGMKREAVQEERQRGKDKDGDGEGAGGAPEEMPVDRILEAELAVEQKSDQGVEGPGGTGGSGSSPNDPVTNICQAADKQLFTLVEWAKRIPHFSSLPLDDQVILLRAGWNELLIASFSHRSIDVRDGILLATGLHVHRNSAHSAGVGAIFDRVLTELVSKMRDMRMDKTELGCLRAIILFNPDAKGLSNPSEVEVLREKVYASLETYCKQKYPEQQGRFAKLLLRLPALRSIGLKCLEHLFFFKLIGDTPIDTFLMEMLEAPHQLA
Sequence of human Vitamin D Receptor (VDR), VDR (gene 7421) (P11473 whole entry, looked up, the tested form may be a part): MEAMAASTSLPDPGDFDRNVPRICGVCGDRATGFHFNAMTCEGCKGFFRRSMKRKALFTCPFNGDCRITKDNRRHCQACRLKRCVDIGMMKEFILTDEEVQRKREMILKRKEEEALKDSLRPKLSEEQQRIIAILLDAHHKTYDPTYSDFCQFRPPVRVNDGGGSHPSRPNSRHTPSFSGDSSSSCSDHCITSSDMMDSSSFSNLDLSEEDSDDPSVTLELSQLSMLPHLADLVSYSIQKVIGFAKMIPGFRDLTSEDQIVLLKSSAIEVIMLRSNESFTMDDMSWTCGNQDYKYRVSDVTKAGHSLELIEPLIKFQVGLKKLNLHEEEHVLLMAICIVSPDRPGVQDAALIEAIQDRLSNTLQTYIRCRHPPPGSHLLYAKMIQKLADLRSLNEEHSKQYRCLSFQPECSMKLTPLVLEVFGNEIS
Sequence of human Thyroid Receptor alpha (THRa1), THRA (gene 7067) (P10827 whole entry, looked up, the tested form may be a part): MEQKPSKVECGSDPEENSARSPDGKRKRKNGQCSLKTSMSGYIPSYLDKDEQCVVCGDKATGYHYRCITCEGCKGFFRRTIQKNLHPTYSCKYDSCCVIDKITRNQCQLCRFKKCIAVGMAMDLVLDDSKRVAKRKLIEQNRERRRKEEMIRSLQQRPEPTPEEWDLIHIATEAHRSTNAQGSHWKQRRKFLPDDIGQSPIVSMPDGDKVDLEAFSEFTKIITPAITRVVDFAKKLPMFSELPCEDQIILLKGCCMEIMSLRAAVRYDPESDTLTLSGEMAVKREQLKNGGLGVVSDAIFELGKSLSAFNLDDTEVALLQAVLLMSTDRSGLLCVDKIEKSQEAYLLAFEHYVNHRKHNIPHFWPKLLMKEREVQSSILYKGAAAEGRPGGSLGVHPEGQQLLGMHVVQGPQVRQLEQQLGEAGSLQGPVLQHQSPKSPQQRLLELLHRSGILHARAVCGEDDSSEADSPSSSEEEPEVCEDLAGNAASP
Sequence of E-selectin (Homo sapiens) (P16581 whole entry, looked up): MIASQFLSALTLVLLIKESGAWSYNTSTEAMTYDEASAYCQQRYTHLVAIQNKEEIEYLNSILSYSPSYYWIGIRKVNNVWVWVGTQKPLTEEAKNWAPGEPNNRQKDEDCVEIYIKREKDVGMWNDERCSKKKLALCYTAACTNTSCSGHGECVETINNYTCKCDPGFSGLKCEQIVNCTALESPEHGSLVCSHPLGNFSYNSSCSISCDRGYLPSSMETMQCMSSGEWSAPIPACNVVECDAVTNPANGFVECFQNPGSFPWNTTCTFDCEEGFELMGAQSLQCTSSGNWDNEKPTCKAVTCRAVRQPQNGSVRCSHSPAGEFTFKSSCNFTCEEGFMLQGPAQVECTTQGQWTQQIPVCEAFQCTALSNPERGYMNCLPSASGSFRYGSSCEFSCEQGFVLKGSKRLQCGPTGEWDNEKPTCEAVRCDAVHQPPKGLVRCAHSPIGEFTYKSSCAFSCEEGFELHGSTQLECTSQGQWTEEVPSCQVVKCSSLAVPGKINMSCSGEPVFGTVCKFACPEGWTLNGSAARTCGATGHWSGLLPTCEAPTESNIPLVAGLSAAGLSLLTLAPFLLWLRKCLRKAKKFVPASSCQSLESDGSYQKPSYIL

Turning to `O=P(Oc1ccccc1)(Oc1ccccc1)Oc1ccccc1`, the result in [1], in [2], in experiment [3], in experiment [8], in experiment [9] and in [11] was inactive. In addition, the result in [15] and in experiment [16] was inactive. In addition, the AC50 is 33.5 µM (active) in experiment [4]; 13.6 µM (active) in experiment [5]; 33.1 µM (active) in experiment [6]; 29.4 µM (active) in experiment [7]; 30.2 µM (active) in experiment [10]; 37.5 µM (active) in experiment [12]. For the same molecule, the concentration at half-maximal activity (AC50) is 33.2 µM (active) in experiment [13], 28.8 µM (active) in [14] and 29.9 µM (active) in experiment [17].

Regarding `CSC(C)(C)C=NO`, the call in experiment [1], in experiment [18], in [3], in experiment [4], in experiment [5] and in [6] was inactive. Moreover, the result in experiment [7], in [8], in experiment [9], in experiment [10], in experiment [11] and in [12] was inactive. For the same molecule, the result in [13], in experiment [14], in experiment [15], in experiment [16] and in experiment [17] was inactive.

On to `O=C(O)C1C(C(=O)O)C2(Cl)C(Cl)=C(Cl)C1(Cl)C2(Cl)Cl` (centres undefined), for which the outcome in [2], in [18], in experiment [3], in experiment [4], in [5] and in experiment [6] was inactive. Moreover, the result in experiment [7], in experiment [8], in experiment [10], in experiment [11], in experiment [13] and in [14] was inactive. The outcome in experiment [15] and in [16] was inactive.

Take `CC(C)(C)OOC(C)(C)C`: the molecule was classed as inactive in [2], in [18], in experiment [3], in experiment [4], in experiment [5] and in experiment [6]. For the same molecule, the outcome in experiment [7], in experiment [8], in experiment [10], in [11], in experiment [13] and in experiment [14] was inactive. Moreover, the result in experiment [15], in experiment [16] and in [17] was inactive.

`O=C(O)C=CC(F)(C(F)(F)F)C(F)(F)F`: the molecule was classed as inactive in [2], in [18], in [3], in experiment [4], in [5] and in experiment [6]. Further, the outcome in experiment [7], in experiment [8], in [9], in experiment [10], in experiment [11] and in [13] was inactive. The result in experiment [14], in experiment [15] and in experiment [16] was inactive.

Regarding `CCOP(=S)(NC(C)C)Oc1ccccc1C(=O)OC(C)C` (centres undefined), the AC50 in experiment [1] was 13.3 µM (active); in experiment [18] it was 20 µM (active). In addition, the outcome in experiment [3], in experiment [4], in [5], in experiment [6], in experiment [7] and in [8] was inactive. The outcome in experiment [9], in experiment [10], in [11], in [13], in experiment [14] and in experiment [15] was inactive. Further, the result in experiment [16] and in experiment [17] was inactive.

`COC(N)=O`: the molecule was classed as inactive in experiment [2].

On to `O=P(OCC(Br)CBr)(OCC(Br)CBr)OCC(Br)CBr` (centres undefined), for which the molecule was called inactive in [1], in [2], in experiment [8], in [13], in [15] and in experiment [16]. The half-maximal activity concentration (AC50) in experiment [3] was 29.3 µM (active); in experiment [4], 17.4 µM (active); in experiment [5] it was 3.45 µM (active); in [7], 17.4 µM (active); in experiment [10] it was 10.3 µM (active); in experiment [11], 3.88 µM (active). The concentration at half-maximal activity (AC50) in experiment [12] was 12.4 µM (active); in experiment [14], 1.54 µM (active).
